GC-B act: GC-B (human) receptor activation; P20594; HEK293-GC-B cells, CNP EC30, cGMP TR-FRET; 0% at EC30 CNP, 100% saturating CNP; activation, % at 10 µM; 0.11% of 370,000 active; AID 1920062;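 active = activation at 10 µM reaching about 35% in either raw or pattern-adjusted values, limit read from the data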
TLR4 MyD88 comp: blocks binding of human TLR4 to MyD88. O00206+Q99836. HeLa CL3-4 TLR4/MyD88 BLA complementation, FRET ratio. inhibition, % at 8.4 µM. 0.18% of 200,000 active. AID 861; in the data active = inhibition above about 25%;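 also: 0% = vehicle and 100% = reference inhibitor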
NOD2 RIPK2 PPI: blocks binding of human NOD2 to RIPK2. inhibition, % at 4.98 µM. O43353. AID 624267. 0.38% of 360,000 active. CHO BLA complementation NOD2-RIPK2, CCF4 ratio; in the data active = inhibition above about 21%;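 also: 0% = vehicle only and 100% = reference blocker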
Neddyl block: blocks human cullin neddylation | P61081+Q13564 | TR-FRET cullin neddylation, biochemical | inhibition, % at 25 µM | 0.58% of 360,000 active; in the data active = inhibition above about 36%
TLR9-MyD88 inh: TLR9-MyD88 interaction inhibition. Q9NR96+Q99836. CHO BLA complementation TLR9-MyD88, CCF4 FRET ratio. inhibition, % at 4.98 µM. 0.21% of 340,000 active;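 active = inhibition above the mean over all tested compounds plus 3 SD, cut at about 21% in these data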;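 also: 0% = DMSO only wells and 100% = clavulanate BLA inhibitor control wells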
GC-A act: GC-A (human) enzyme activation. activation, % at 10 µM. 0.14% of 370,000 active. P16066. AID 1671463. HEK293 GC-A cells, cGMP TR-FRET, EC30 ANP; 0% at EC30 ANP, 100% saturating ANP; in the data active = activation above about 40%
* = called active by the depositor; x = no result given; ! = a repeat was not active. Most compounds without a hit are left out; they make up all but 1.2% or so of the library.

SMILES | GC-B act | TLR4 MyD88 comp | NOD2 RIPK2 PPI | Neddyl block | TLR9-MyD88 inh | GC-A act
CC(=O)Nc1ccc(-c2ccnc3c2CC(C)(C(=O)NCc2ccncc2)O3)cc1 (configuration not stated) | -2 | x | -2 | 21 | x | 1
CC1=C(C(=O)N2CCOCC2)C(c2ccc(O)cc2)NC(=S)N1 (configuration not stated) | 41* | 0 | -2 | 5 | 1 | 32
CC(=O)c1ccc(-c2ccc(C(=O)NC3CC(C)(C)NC(C)(C)C3)o2)cc1 | 2 | x | 1 | 66* | -6 | 1
Cc1ccc(CNc2nc(-c3cccs3)nc3ccccc23)cc1 | 39* | 0 | 4 | -9 | 4 | 30
Cc1ccc(-c2csc3nc(-c4ccncc4)[nH]c(=O)c23)cc1 | -5 | x | -4 | 36 | 0 | 2
CCCC1=NN2C(=N)/C(=C\c3cc(C)n(Cc4ccccc4)c3C)C(=O)N=C2S1 | 3 | x | 0 | 18 | 0 | 0
CC(C)c1ccc(/C=c2\sc3nc(-c4ccncc4)nn3c2=O)cc1 | -18 | -4 | 3 | 13 | -2 | 41*
COc1ccccc1Nc1ccc2c(O)cc(S(=O)(=O)O)cc2c1 | -2 | x | -8 | 46* | -4 | -5
CC(=O)Nc1ccc(C(=O)OCC(=O)NCc2cccs2)cc1 | 68* | x | 2 | 6 | 3 | -1
Cc1ccc(-c2csc(N3CCN(c4cc5c(cc4Cl)nc(C)n5CCN4CCCCC4)CC3)n2)cc1 | -3 | x | -3 | 13 | 10 | 1
COc1ccc(COc2cc(-c3cccc(OC)c3)nc3ccc(NC(=O)C(C)C)cc23)cc1 | 55* | -11 | 4 | 16 | 12 | 52*
Nc1c2c(=O)[nH]c(O)cc2nn1-c1ccccc1 | 0 | x | -3 | 23 | 4 | -1
Cc1cc(Br)c(OCc2ccc(C(=O)N/N=C/c3ccc[nH]3)cc2)c(Br)c1 | 5 | x | 2 | 41* | -4 | -5
Cc1ccc(S(=O)(=O)N2c3ccccc3C[C@H]2CCC(=O)c2ccccc2)cc1 | 1 | x | x | x | x | -10
CCOC(=O)C1CCN(c2cc3c(cc2NC(=O)c2ccccc2Cl)n(C)c(=O)n3C)CC1 | 3 | x | 2 | x | -8 | 2
CCCCCCCCCn1c2c(c(=N)c3c1CCC3)CCCC2 | x | 17 | 24* | -1 | x | x
Oc1ccc(C2CNCCc3c2cc(O)c(O)c3Cl)cc1 (configuration not stated) | 3 | x | -10 | 50*! | 0 | 1
COc1cccc([C@@H]2NC(=O)C/C=C/[C@H](C)[C@H](c3cccc(OC)c3)NC(=O)C/C=C/[C@@H]2C)c1 | -3 | x | x | x | x | -3
CN(C)Cc1c(C(C)(C)O)[nH]c2cc(C(F)(F)F)ccc12 | 2 | x | x | x | x | -4
COC(=O)c1ccc2nc(-c3ccc(OC)c(OC)c3)c(Cc3cccc(F)c3)n2c1 | 34 | x | 0 | x | x | 26
CCCCN1CC(COCc2ccccc2)Oc2cccc(Sc3ccc(OC)c(OC)c3)c2S1(=O)=O (configuration not stated) | 4 | x | x | x | x | 2
CCOC(=O)C1=C(N)n2c(s/c(=C\c3ccncc3)c2=O)=C(C(=O)OCC)C1c1ccncc1 (configuration not stated) | -3 | -6 | -13 | -6 | x | -14
CCOc1cc(NC(=O)C2CC2)c(OCC)cc1NC(=O)c1ccccc1OCC | -1 | x | -11 | 50* | 1 | 3
O=C(O)c1ccc2ccc3ccccc3c2c1 | 1 | x | -2 | -12 | x | 2
O=c1c2c3nc4ccccc4nc3n(CC3CCCO3)c2ncn1CCc1ccccc1 (configuration not stated) | 3 | -2 | 0 | 51* | 2 | 6
SMILES | GC-B act | TLR4 MyD88 comp | NOD2 RIPK2 PPI | Neddyl block | TLR9-MyD88 inh | GC-A act
O=C(CSc1nnc(-c2cccnc2)n1-c1ccc(Cl)cc1)Nc1ccc(S(=O)(=O)Nc2nccs2)cc1 | 1 | x | x | x | x | 0
CN[C@H]1C[C@@H](c2ccccc2Br)N(C(C)=O)C[C@H]1CO | -1 | x | x | x | x | 4
CCOc1ccc(S(=O)(=O)N(CCO)CCO)cc1-c1nc2c(C(C)(C)C)nn(C)c2c(=O)[nH]1 | 63* | -3 | -2 | 14 | -8 | 58*
CCOC(=O)c1[nH]cnc1N=Nc1c(O)ccc2ccccc12 | 38* | -2 | -4 | -2 | 1 | 36
Cc1c(NC(=O)c2cc3c(s2)-c2ccccc2OC3)cccc1[N+](=O)[O-] | 59* | 8 | -1 | 4 | -5 | 39
COc1cccc([C@@H]2CC=C(C(=O)O)[C@H](c3ccccc3)N2S(=O)(=O)c2ccc(C)cc2)c1 | 3 | x | -4 | -5 | -3 | 1
CCCCNc1c(-c2ccc(SC(C)CC)c(OC)c2)nc2ccc(Cl)cn12 (configuration not stated) | 21 | x | 11 | x | 16 | 40*
Cc1[nH]nc(-c2ccc(OCc3cnn(-c4ccccc4)c3)c(C)c2O)c1Oc1ccccc1 | -5 | 2 | 2 | 12 | 3 | 0
CCOc1ccc(-c2nc3scc(-c4cccs4)c3c(=O)[nH]2)cc1 | 1 | -8 | -12 | 40* | -3 | 1
COc1cc(N)c(Cl)cc1C(=O)OCC(=O)Nc1ccc(N2CCOCC2)cc1 | 0 | x | 0 | 18 | -9 | -3
COc1ccccc1CCn1cnc(-c2cccc(Cl)c2)c1CC(C)C | -18 | x | x | x | x | -10
CCOc1ccc2oc(C(=O)OCC(=O)N3CCCC(C)C3)c(C)c2c1 (configuration not stated) | 1 | x | -2 | 60* | -2 | 1
COCCCNC(=O)C[C@H]1C[C@@]2(C(=O)OC)C(=C[C@H](COCc3ccccc3)O[C@@H]2C)N(Cc2ccco2)C1=O | 1 | x | x | x | x | -1
CN1CCN(C(=S)c2ccc(-c3cc(Cl)ccc3Cl)o2)CC1 | 50* | x | -16 | -17 | 1 | 4
COc1ccc(C)cc1N(C(=O)c1snc(C(N)=O)c1N)C(C(=O)NC1CCCCC1)c1ccc(C)o1 (configuration not stated) | -5 | x | -2 | 44* | 1 | -20
CCc1c(Cc2cccc(F)c2)ncn1CCc1ccccc1OC | 4 | x | x | x | x | -4
COc1ccc(C2C=C(c3ccc(Br)s3)Nc3ncnn32)cc1OC (configuration not stated) | x | 18 | x | x | x | x
CN(C)C=Nc1ncc2c3ccccc3n(Cc3ccccc3)c2c1C#N | 35* | -1 | 5 | 20 | 2 | 46*
O=C(CSC1=NNC(c2ccccn2)S1)Nc1ccc(C(F)(F)F)cc1 (configuration not stated) | 4 | x | 6 | -7 | 7 | -2

Screening data deposited in PubChem by several laboratories.
